The structures appear in SMILES notation. For some of these results: Measured potencies and affinities stand elsewhere.

What all share (set-up): scale not given: direction of the effect not stated beside the values
The target in assay [1] is Protein translocase subunit SecA (Escherichia coli (strain K12)) (UniProt P10408). The assay is described as follows: Assay to Identify E. coli SecA ATPase Inhibitors. The class given is functional. Conditions: 30 µM.
For assay [2], the target named is T1, Ubiquitin-activating enzyme e1, putative (Leishmania donovani (strain BPK282A1)) (UniProt E9BSI1).
T1 sequence (whole entry): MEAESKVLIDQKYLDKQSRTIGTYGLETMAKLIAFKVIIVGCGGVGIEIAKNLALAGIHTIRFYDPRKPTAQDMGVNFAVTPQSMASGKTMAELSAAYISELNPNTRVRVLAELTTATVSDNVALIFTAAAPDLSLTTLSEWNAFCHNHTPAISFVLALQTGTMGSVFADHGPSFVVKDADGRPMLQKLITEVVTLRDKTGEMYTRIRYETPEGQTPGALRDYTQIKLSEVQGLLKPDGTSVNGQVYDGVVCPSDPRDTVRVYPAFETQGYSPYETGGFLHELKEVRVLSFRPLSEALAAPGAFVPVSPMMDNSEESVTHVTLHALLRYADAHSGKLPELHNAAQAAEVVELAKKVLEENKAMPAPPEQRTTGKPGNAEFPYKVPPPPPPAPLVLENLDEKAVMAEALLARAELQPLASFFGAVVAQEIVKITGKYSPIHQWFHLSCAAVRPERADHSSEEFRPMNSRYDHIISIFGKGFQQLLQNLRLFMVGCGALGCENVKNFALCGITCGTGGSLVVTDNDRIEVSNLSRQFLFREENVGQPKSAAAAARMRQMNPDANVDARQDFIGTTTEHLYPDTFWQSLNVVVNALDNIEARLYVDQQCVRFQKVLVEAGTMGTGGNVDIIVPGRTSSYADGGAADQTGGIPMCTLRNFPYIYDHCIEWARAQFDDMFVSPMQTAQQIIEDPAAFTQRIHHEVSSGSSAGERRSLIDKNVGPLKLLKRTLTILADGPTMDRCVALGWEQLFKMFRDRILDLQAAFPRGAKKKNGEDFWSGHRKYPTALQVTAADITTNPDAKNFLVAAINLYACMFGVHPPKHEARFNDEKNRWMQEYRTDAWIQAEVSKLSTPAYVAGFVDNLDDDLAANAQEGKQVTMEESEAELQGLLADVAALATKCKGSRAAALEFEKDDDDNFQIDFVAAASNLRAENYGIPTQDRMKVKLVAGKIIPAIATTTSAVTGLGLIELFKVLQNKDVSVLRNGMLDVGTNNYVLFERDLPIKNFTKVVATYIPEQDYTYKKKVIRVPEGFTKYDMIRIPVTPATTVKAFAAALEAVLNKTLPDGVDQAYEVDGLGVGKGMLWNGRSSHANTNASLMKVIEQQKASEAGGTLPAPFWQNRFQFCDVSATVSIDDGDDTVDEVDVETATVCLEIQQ
As to the kind of experiment: Leishmania donovani Ubiquitin Activating Enzyme (LdE1). The class given is functional. Conditions: 30 µM.

Assay [3] deals with AMP-activated protein kinase, AMPK (Homo sapiens) (UniProt P54646+O43741+P54619+Q9UGJ0+Q9Y478+Q13131+Q9UGI9). The assay is described as follows: AMP-dependent Kinase enzyme assay. An in vitro enzyme assay that detects ADP turnover that is directly proportional to AMPK activity. This uses naive AMPK that is activated during the assay with MK-8722. The class given is functional. Particulars: 30 µM.

For assay [4], the target named is Sialic acid-binding Ig-like lectin 9 (Homo sapiens) (UniProt Q9Y336). The assay is described as follows: Hs-Siglec9 ALPHAscreen SOP 20170721. Particulars: 10 µM.
Sequence of Sialic acid-binding Ig-like lectin 9 (Homo sapiens) (Q9Y336 whole entry): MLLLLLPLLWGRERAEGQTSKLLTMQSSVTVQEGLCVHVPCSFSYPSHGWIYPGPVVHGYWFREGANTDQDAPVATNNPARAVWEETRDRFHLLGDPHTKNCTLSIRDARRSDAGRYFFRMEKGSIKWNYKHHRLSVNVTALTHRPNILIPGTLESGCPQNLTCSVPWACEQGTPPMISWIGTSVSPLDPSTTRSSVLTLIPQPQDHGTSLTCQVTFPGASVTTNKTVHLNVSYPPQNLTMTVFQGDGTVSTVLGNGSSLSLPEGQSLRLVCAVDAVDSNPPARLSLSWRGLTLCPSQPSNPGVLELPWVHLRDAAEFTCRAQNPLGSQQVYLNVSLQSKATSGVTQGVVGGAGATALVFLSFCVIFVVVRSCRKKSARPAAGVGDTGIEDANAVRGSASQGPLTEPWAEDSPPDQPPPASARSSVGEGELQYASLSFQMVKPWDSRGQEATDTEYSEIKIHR
Assay [5] relates to Trypanosoma cruzi. The assay is described as follows: Trypanosoma cruzi phosphomannomutase and mannose-1-phosphate guanylyltransferase assay. Type of assay: functional. Particulars: 10 µM.
The target in assay [6] is T2, Arginase-2, mitochondrial (Homo sapiens) (UniProt P78540).
T2 sequence (whole entry): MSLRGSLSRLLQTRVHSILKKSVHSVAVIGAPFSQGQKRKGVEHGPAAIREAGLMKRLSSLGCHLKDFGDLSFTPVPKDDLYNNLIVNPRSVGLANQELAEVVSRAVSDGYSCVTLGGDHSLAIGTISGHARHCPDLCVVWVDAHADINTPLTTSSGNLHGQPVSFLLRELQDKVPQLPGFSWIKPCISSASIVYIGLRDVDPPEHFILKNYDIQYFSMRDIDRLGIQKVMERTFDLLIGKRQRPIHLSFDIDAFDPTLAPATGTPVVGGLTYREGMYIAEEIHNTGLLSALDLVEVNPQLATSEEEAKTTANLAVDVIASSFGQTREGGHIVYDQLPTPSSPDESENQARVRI
As to the kind of experiment: in vitro enzyme assay to detect the production of urea directly proportional to the activity of Arginase II. Also: in the data most compounds retested in dose-response had high values. The class given is functional. Particulars: 33.3 µM.

Assay [7] deals with T3, Proteasome subunit beta (Trypanosoma cruzi) (UniProt O96673).
T3 sequence (whole entry): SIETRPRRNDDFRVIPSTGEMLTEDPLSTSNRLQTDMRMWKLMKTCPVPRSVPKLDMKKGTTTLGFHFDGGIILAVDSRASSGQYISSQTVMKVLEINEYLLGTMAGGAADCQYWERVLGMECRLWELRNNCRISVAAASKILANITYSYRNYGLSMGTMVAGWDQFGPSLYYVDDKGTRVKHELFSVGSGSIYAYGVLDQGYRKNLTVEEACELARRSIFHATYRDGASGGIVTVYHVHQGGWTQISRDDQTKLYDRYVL
As to the kind of experiment: Trypanosoma cruzi proteasome chymotrypsin-like activity (TcProtChymo) assay. Also: in the data most compounds retested in dose-response had high values. Particulars: 9.37 µM. Type of assay: functional.

Assay [8] is filed under the species Homo sapiens. The assay is described as follows: To identify inhibition of the IFN signalling (Jak-Stat) pathway via expression of an eGFP reporter gene under the control of an IFN-stimulated response element (ISRE) containing MxA promoter. Type of assay: functional. Conditions: 30 µM. A general note: In a reporter assay the amount or activity of a reporter protein is the signal.

Assay [9] deals with T4, Tyrosyl-tRNA synthetase, putative (Trypanosoma cruzi (strain CL Brener)) (UniProt Q4DSP6).
T4 sequence (whole entry): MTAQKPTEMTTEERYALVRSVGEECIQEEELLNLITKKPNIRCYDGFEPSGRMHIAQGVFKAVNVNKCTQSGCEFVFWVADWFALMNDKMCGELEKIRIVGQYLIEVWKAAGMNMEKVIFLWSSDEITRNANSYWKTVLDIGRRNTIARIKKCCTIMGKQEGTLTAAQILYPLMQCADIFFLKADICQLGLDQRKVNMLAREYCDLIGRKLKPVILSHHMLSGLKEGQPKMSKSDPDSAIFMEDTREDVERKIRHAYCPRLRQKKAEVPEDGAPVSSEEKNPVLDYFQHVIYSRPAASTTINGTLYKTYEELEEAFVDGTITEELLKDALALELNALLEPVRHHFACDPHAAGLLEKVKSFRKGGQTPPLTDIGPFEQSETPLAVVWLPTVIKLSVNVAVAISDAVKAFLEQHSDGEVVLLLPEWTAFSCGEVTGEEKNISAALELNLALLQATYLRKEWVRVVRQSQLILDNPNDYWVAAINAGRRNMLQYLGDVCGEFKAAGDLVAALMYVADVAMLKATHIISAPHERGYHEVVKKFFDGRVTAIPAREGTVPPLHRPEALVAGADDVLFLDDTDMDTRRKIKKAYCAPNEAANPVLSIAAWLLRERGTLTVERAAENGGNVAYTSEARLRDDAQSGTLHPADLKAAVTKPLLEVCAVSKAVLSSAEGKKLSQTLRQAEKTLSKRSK
As to the kind of experiment: Trypanosoma cruzi tyrosyl tRNA synthetase (TcYRS) _High Tyrosine SOP. Also: in the data most compounds retested in dose-response had high values. The class given is functional. Conditions: 30 µM.

Assay [10] has as its target T4, Tyrosyl-tRNA synthetase, putative (Trypanosoma cruzi (strain CL Brener)). The assay is described as follows: Trypanosoma cruzi tyrosyl tRNA synthetase (TcYRS) SOP. The class given is functional. Conditions: 30 µM.
Assay [11] addresses Chromo domain-containing protein 1 (Saccharomyces cerevisiae (strain ATCC 204508 / S288c) (Baker's yeast)) (UniProt P32657). The assay is described as follows: ScCHD-1 Enzyme Inhibition Assay. Also: in the data most compounds retested in dose-response had high values. The class given is functional. Conditions: 30 µM.

Sequence of Chromo domain-containing protein 1 (Saccharomyces cerevisiae (strain ATCC 204508 / S288c) (Baker's yeast)) (P32657 whole entry, the tested form may be a part): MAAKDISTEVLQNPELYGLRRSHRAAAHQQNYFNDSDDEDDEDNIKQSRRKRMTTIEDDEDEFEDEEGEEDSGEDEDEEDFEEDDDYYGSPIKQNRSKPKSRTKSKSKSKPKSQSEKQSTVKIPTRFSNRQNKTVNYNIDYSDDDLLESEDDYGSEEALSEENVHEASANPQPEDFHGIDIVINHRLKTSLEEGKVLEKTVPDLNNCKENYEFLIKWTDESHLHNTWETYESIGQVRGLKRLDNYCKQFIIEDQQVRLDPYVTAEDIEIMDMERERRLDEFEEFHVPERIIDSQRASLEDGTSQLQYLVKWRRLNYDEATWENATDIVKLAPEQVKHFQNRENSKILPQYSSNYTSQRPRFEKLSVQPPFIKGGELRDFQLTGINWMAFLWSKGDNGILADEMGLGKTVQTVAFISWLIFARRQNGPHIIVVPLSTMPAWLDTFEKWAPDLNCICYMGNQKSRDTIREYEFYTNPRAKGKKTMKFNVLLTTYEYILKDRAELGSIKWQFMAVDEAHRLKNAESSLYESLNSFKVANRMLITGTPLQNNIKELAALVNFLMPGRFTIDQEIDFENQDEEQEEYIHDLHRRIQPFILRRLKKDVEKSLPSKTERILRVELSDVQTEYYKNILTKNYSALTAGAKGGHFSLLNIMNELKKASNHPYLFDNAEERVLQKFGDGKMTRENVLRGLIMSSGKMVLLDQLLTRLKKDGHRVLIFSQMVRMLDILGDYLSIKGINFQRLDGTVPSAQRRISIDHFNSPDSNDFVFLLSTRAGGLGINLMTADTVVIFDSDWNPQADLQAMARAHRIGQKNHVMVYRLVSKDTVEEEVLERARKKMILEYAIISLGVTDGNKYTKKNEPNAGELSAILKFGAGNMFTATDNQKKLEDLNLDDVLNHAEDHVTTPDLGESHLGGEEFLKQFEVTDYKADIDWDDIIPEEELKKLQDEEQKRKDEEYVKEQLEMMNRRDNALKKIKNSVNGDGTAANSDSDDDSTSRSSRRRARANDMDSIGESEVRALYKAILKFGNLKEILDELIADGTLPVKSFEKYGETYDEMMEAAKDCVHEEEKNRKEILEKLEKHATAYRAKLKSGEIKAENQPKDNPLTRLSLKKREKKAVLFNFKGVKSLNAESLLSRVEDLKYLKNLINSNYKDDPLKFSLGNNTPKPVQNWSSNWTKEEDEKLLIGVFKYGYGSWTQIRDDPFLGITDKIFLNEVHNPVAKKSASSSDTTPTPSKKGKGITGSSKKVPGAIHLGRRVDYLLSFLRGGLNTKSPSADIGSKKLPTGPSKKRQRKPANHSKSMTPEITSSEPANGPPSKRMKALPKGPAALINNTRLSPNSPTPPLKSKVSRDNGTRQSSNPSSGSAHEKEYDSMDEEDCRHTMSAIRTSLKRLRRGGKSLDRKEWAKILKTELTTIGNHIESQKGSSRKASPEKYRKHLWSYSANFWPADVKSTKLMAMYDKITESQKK
Sequence of Protein translocase subunit SecA (Escherichia coli (strain K12)) (P10408 whole entry): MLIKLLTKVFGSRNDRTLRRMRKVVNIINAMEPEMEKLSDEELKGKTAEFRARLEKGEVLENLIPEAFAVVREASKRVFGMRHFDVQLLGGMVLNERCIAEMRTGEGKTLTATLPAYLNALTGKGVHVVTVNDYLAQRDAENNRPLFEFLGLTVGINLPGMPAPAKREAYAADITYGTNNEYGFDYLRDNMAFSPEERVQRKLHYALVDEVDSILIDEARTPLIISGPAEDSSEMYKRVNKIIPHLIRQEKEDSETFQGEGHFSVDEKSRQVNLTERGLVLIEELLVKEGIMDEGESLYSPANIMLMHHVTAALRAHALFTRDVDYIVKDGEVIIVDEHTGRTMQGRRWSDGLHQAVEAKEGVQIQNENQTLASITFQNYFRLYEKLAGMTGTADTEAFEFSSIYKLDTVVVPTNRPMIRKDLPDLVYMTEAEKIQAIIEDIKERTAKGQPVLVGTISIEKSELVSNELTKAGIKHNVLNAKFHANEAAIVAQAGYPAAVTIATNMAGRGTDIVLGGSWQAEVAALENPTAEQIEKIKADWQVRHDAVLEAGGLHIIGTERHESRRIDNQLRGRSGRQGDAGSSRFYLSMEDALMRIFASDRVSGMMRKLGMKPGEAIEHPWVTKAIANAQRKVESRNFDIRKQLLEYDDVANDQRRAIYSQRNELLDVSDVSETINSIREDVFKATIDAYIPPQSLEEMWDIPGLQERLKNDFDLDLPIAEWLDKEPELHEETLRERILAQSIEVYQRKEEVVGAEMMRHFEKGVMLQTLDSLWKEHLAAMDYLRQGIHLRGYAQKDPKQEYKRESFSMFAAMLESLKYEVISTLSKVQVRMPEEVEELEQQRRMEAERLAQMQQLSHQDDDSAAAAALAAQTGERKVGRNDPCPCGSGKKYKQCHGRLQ

As for `Cc1ccc(C(=O)N(C)Cc2cc(Br)cs2)c(=O)[nH]1`, the Percent Effect in assay [1] is 1.09%; in assay [2], 7.89%; in assay [3] it was 5.18%; in [4], -2.8%; in [5], -3.8%; in assay [6], -3.55%. Further, the Percent Effect in [7] is 23.3%; in assay [8], 0.327%; in assay [9], 5.32%; in assay [10], 7.79%; in assay [11] it was -3.78%.

Turning to `c1cncc(COCC2CN(Cc3ccco3)Cc3ccnn3C2)c1` (stereo unspecified), the Percent Effect was -3% in assay [1]; 13.5% in assay [2]; -6.55% in assay [3]; 4.29% in [4]; -0.0978% in assay [5]; 6.2% in assay [6]. Moreover, the Percent Effect in assay [7] is 5.06%; in [8], 9.51%; in assay [9] it was 7.53%; in assay [10] it was 13.6%; in assay [11] it was -2.33%.

`CCCC1CCCN(Cc2csc(-c3cnn(C)c3)n2)CC1` (stereo unspecified): the Percent Effect is -2.48% in assay [1]; -5.26% in assay [2]; -0.945% in assay [3]; -3.96% in [4]; -0.376% in [5]; -5.75% in [6]. Also, the Percent Effect in assay [7] is 20.4%; in [8], 20.6%; in assay [9], 8.33%; in [10], 19.5%; in [11], -4.84%.

On to `CNS(=O)(=O)c1cccc(CNc2cc(C(F)(F)F)ccn2)c1`, for which the Percent Effect in assay [1] is -7.14%; in assay [2], 5.41%; in assay [3], 12.6%; in assay [4], -1.96%; in assay [5], -6.13%; in [6], 5.21%. For the same compound, the Percent Effect in assay [7] was 0.54%; in [8] it was 38.2%; in assay [9], 4.43%; in assay [10], 3.7%; in [11], -1.45%.

On to `CN1N=C(C(=O)N2CCCC(CCc3c(F)cccc3F)C2)CCC1=O` (stereo unspecified), for which the Percent Effect in assay [1] was -4.37%; in assay [2] it was 2.7%; in [3], 0.625%; in assay [4] it was 7.41%; in [5], 1.74%; in assay [6], 0%. Also, the Percent Effect was 1.21% in [7]; 4.11% in assay [8]; 3.7% in assay [9]; 7.32% in [10]; -1.23% in [11].

As to `Cn1cc(C[C@H]2[C@H](O)CCN2CC2CC2)cn1`, the Percent Effect was -2.02% in assay [1]; -2.7% in assay [2]; 6.23% in assay [3]; 1.34% in assay [4]; 1.27% in assay [5]; -32.8% in assay [6]. The Percent Effect worked out at 11.2% in assay [7]; 1.21% in assay [8]; 5.41% in assay [9]; 5.13% in assay [10]; 0.853% in assay [11].

On to `O=C(CCc1ccccc1)N1CCC(N2CCNC2=O)CC1`, for which the Percent Effect in [1] is -4.14%; in assay [2], 7.79%; in assay [3], 3.48%; in assay [4], -3.35%; in [5], -4.6%; in [6], 1.47%. Further, the Percent Effect is 6.06% in assay [7]; 15.5% in assay [8]; 3.81% in assay [9]; 14.1% in assay [10]; -13.9% in assay [11].

Consider `CN(Cc1cn2c(n1)CN(c1ncc(F)cn1)CC2)Cc1ccco1`, for which the Percent Effect in assay [1] is -3.08%; in assay [2] it was 13.3%; in [3], -4.28%; in assay [4], -1.26%; in assay [5], 0.197%; in assay [6], 4.89%. Further, the Percent Effect in assay [7] was 20.7%; in assay [8], 1.67%; in [9], 9.57%; in assay [10] it was 21.8%; in [11] it was -5.99%.

Regarding `COCCc1noc(CNC2CCc3nc(C(C)C)nn3C2)n1` (stereo unspecified), the Percent Effect is -1.47% in [1]; 2.6% in assay [2]; 8.06% in assay [3]; -4.34% in [4]; -1.27% in assay [5]; -2.74% in assay [6]. For the same compound, the Percent Effect in [7] was 6.39%; in assay [8] it was 17.2%; in assay [9], 0.952%; in assay [10] it was 0%; in assay [11], -13.7%.

Consider `Cn1ccnc1CN(CCCO)C1CCCc2ccccc21` (stereo unspecified), for which the Percent Effect in [1] is -5.87%; in assay [2], 5.26%; in [3], 3.03%; in assay [4], 9.71%; in [5] it was 0.876%; in [6], -2.37%. Moreover, the Percent Effect in [7] is 3.55%; in [8] it was 18.1%; in assay [9], 3.19%; in assay [10], 7.79%; in assay [11] it was -0.447%.

Consider `O=C1CCC2(CCN(c3ncc(F)cn3)CC2)N1CCN1CCCC1`, for which the Percent Effect in assay [1] is -2.97%; in [2], 7.79%; in assay [3] it was -0.558%; in assay [4] it was -6.43%; in [5], -2.07%; in [6] it was 1.94%. Also, the Percent Effect is 21.4% in assay [7]; 12.5% in assay [8]; 1.06% in assay [9]; 3.85% in [10]; -7.84% in assay [11].

The values above are taken from ChEMBL document CHEMBL3988442, “University of Dundee, Small-Polar-MMV Screening Library” (2021).
